# Reference: the supplement of paper PMC9694430
# Experiments:
# Assay in all cases: thermal shift delta Tm vs DMSO control; higher = stronger stabilization (binding)
# Settings in all cases: 12.5 µM; protein concentration 2 µM
# [1] = test system: LOC_OS02G45750-cb003
# Procedure, shortened: (§1)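 Purified, E. coli-expressed rice kinase domain constructs were tested by differential scanning fluorimetry in 96-well plates: 19.5 μl of 2 μM kinase in 100 mM potassium phosphate pH 7.5, 150 mM NaCl, 10% glycerol, 5 × SYPRO Orange, plus compound in DMSO. Fluorescence was read from 25°C to 95°C at 0.05°C/s. Melting temperatures came from Boltzmann fits, and the shift is the triplicate mean relative to protein with DMSO alone.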
# [2] = test system: LOC_OS02G54510-cb004
# Procedure, shortened: as §1
# [3] = test system: LOC_OS03G04050-cb001
# Procedure, shortened: as §1
# [4] = test system: LOC_OS03G12390-cb001
# Procedure, shortened: as §1
# [5] = test system: LOC_OS03G27990-cb004
# Procedure, shortened: as §1
# [6] = test system: LOC_OS03G50450-cb001
# Procedure, shortened: as §1
# [7] = test system: LOC_OS03G50810-cb003
# Procedure, shortened: as §1
# [8] = test system: LOC_OS04G35114-cb001
# Procedure, shortened: as §1
# [9] = test system: T1, LOC_OS04G38480-cb003
# T1 sequence (whole entry): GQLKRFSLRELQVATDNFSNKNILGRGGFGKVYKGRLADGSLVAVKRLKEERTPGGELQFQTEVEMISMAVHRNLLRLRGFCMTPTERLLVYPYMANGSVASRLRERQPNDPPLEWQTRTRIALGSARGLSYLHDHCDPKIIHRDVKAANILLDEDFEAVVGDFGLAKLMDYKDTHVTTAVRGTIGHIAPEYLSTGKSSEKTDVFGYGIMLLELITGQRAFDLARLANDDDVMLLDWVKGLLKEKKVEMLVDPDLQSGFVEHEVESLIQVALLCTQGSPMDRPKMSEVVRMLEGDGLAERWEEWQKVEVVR
# Procedure, shortened: as §1
# [10] = test system: T2, LOC_OS04G41100-cb001
# T2 sequence (whole entry): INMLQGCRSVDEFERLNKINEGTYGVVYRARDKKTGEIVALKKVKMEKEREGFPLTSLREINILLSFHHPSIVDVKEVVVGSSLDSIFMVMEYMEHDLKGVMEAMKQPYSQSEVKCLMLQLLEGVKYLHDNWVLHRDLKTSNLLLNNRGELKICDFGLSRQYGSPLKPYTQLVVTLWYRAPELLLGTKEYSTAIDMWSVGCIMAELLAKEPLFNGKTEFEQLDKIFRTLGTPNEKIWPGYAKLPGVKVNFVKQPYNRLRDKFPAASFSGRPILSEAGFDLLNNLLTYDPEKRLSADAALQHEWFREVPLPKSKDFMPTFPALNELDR
# Procedure, shortened: as §1
# [11] = test system: LOC_OS04G57630-cb004
# Procedure, shortened: as §1
# [12] = test system: LOC_OS05G07850-cb002
# Procedure, shortened: as §1
# [13] = test system: LOC_OS05G16824-cb004
# Procedure, shortened: as §1
# [14] = test system: LOC_OS05G28520-cb001
# Procedure, shortened: as §1
# [15] = test system: LOC_OS05G30820-cb001
# Procedure, shortened: as §1
# [16] = test system: LOC_OS05G43570-cb004
# Procedure, shortened: as §1
# [17] = test system: LOC_OS06G16330-cb003
# Sequence of LOC_OS06G16330-cb003 (as listed by the source): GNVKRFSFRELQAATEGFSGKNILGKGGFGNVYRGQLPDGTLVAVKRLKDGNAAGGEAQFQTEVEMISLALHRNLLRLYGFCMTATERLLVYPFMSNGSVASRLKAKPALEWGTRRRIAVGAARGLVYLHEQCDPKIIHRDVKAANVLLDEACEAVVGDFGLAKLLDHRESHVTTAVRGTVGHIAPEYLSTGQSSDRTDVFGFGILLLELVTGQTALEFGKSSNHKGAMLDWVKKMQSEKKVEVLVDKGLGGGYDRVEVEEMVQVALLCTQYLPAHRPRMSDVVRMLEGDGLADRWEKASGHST
# Procedure, shortened: as §1
# [18] = test system: T3, LOC_OS06G22820-cb001
# T3 sequence (whole entry): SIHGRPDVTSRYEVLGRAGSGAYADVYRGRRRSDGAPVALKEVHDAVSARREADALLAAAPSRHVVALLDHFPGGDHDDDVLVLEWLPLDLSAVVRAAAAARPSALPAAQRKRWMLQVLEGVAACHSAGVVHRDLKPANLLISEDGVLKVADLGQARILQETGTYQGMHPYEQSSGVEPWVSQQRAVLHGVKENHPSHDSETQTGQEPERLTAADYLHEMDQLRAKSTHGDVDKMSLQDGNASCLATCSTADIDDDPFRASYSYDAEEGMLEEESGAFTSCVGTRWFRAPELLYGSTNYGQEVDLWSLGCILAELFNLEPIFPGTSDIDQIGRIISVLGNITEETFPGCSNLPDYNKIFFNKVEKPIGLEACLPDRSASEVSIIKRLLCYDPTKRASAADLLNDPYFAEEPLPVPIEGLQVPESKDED
# Procedure, shortened: as §1
# [19] = test system: LOC_OS07G06570-cb004
# Procedure, shortened: as §1
# [20] = test system: LOC_OS07G07230-cb001
# Procedure, shortened: as §1
Structure (SMILES),thermal shift delta Tm [1],thermal shift delta Tm [2],thermal shift delta Tm [3],thermal shift delta Tm [4],thermal shift delta Tm [5],thermal shift delta Tm [6],thermal shift delta Tm [7],thermal shift delta Tm [8],thermal shift delta Tm [9],thermal shift delta Tm [10],thermal shift delta Tm [11],thermal shift delta Tm [12],thermal shift delta Tm [13],thermal shift delta Tm [14],thermal shift delta Tm [15],thermal shift delta Tm [16],thermal shift delta Tm [17],thermal shift delta Tm [18],thermal shift delta Tm [19],thermal shift delta Tm [20]
C=CC(=O)Nc1cccc(C)c1Nc1ncc2cc(-c3c(Cl)c(OC)cc(OC)c3Cl)ccc2n1,1.09 °C,0.44 °C,0.49 °C,-0.06 °C,0.28 °C,0.23 °C,0.27 °C,0.49 °C,2.08 °C,0.27 °C,0.51 °C,0.53 °C,-0.76 °C,0.18 °C,0.34 °C,0.48 °C,-5.85 °C,0.33 °C,0.84 °C,0.04 °C
Cn1cnc(N)c2ncnc1-2 [3-Methyladenine (3-MA)],0.36 °C,0.39 °C,0.47 °C,-0.25 °C,0.15 °C,0.39 °C,0.4 °C,0.91 °C,1.15 °C,0.12 °C,-0.01 °C,0.75 °C,-3.2 °C,0.15 °C,0.64 °C,0.46 °C,-0.06 °C,0.64 °C,0.43 °C,0.03 °C
CC(C)(C#N)c1ccc(N2C(=O)OCc3cnc4ccc(-c5cnc6ccccc6c5)cc4c32)cc1,0.62 °C,0.01 °C,0.55 °C,0.2 °C,0.32 °C,0.21 °C,0.32 °C,1.01 °C,0.8 °C,0.2 °C,0.16 °C,1.96 °C,-0.65 °C,0.5 °C,0.58 °C,0.71 °C,0.44 °C,0.89 °C,1.76 °C,0.63 °C
COc1cc2c(N3CCN(C(=O)Nc4ccc(OC(C)C)cc4)CC3)ncnc2cc1OCCCN1CCCCC1 [Tandutinib (MLN518)],1.37 °C,0.74 °C,0.9 °C,0.38 °C,0.28 °C,0.42 °C,0.95 °C,1.58 °C,1.79 °C,0.92 °C,2.05 °C,1.44 °C,0.72 °C,0.2 °C,0.16 °C,0.41 °C,-1.38 °C,0.3 °C,1.1 °C,0.38 °C
COc1cc(OC)c(/C=C/S(=O)(=O)Cc2ccc(OC)c(NCC(=O)O)c2)c(OC)c1,0.52 °C,0.14 °C,0.35 °C,0.36 °C,0.04 °C,0.44 °C,0.25 °C,0.47 °C,1.33 °C,0.67 °C,0.06 °C,0.2 °C,-0.41 °C,0.21 °C,0.62 °C,0.71 °C,-0.1 °C,0.75 °C,0.87 °C,0.29 °C
COc1ccc(S(=O)(=O)N(C(C)=O)c2ccccc2/C=C/c2cc[n+]([O-])cc2)cc1,-0.35 °C,-0.24 °C,0.19 °C,0.13 °C,-0.03 °C,0.17 °C,0.09 °C,0.01 °C,0.55 °C,0.61 °C,0.43 °C,0.92 °C,-6.15 °C,0.67 °C,0.66 °C,0.45 °C,0.41 °C,0.58 °C,1.06 °C,0.31 °C
O=C(NOCCO)c1ccc2cncn2c1Nc1ccc(I)cc1F,0.53 °C,0.01 °C,0.75 °C,-0.37 °C,0.29 °C,-0.24 °C,0.06 °C,-0.73 °C,-1.85 °C,0.39 °C,-0.36 °C,-0.3 °C,-1.92 °C,0.09 °C,0.54 °C,0.3 °C,-0.27 °C,0.39 °C,0.35 °C,0.91 °C
CCN1/C(=C/C(C)=O)Sc2ccc(OC)cc21,0.78 °C,0.02 °C,0.22 °C,0.14 °C,0.03 °C,0.66 °C,0.32 °C,0.67 °C,0.6 °C,0.55 °C,-0.02 °C,2.71 °C,0.06 °C,0.32 °C,0.33 °C,0.34 °C,-0.18 °C,0.54 °C,0.57 °C,0.23 °C
COc1ccc(-c2ccc3c(N4CCOC[C@@H]4C)nc(N4CCOC[C@@H]4C)nc3n2)cc1CO,0.67 °C,0.38 °C,0.33 °C,-0.12 °C,0.09 °C,0.41 °C,0.18 °C,0.4 °C,-0.21 °C,0.57 °C,-0.09 °C,0.42 °C,-7.62 °C,0.13 °C,0.67 °C,0.21 °C,0.03 °C,0.43 °C,0.38 °C,0.11 °C
O=c1[nH]nc(Sc2ncc([N+](=O)[O-])s2)n1-c1ccc2c(c1)OCCO2,1.36 °C,-0.1 °C,0.22 °C,-1.14 °C,0.03 °C,0.84 °C,-0.33 °C,0.5 °C,3.06 °C,-0.54 °C,-1.46 °C,-1.46 °C,-2.53 °C,0.59 °C,0.64 °C,0.84 °C,-0.58 °C,0.5 °C,3.84 °C,0.07 °C
CNC(=O)CN1CCC(Oc2cc3c(Nc4cccc(Cl)c4F)ncnc3cc2OC)CC1 [Sapitinib (AZD8931)],0.58 °C,0.5 °C,-0.02 °C,0.79 °C,0.05 °C,0.05 °C,0.22 °C,3.22 °C,0.11 °C,0.35 °C,0 °C,3.04 °C,-12 °C,-0.17 °C,0.6 °C,0.17 °C,1.14 °C,0.37 °C,0.48 °C,-0.24 °C
O=C(NCCCNc1nc(Nc2cccc(NC(=O)N3CCCC3)c2)ncc1I)c1cccs1,14.3 °C,1.24 °C,0.97 °C,7.32 °C,0.57 °C,6.67 °C,6.52 °C,7.01 °C,3.4 °C,2.91 °C,5.69 °C,12.1 °C,10.4 °C,0.99 °C,3.99 °C,1.24 °C,9.95 °C,0.36 °C,0.51 °C,0.21 °C
